Assay [1] relates to TRPC4 beta (transient receptor potential cation channel C4), mouse. Put plainly: TRPC4 cation channel opening, retest – cell-based, Fluo4 calcium, HEK293 TRPC4beta/mu-opioid, duplicates, 10 µM, confirmation (AID 2426). Conditions: Fluo4 calcium fluorescence, at 10 µM; hits give high values.
The test system of assay [2] is transient receptor potential cation channel C4 beta (TRPC4), mouse. Kind of assay: TRPC4 cation channel opening, second retest – cell-based, second round, Fluo4, HEK293 TRPC4beta/mu-opioid, 1 µM, confirmation (AID 2461;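 active = primary screen active and over 50% activation in each of two duplicate runs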). The following applies: Fluo4 calcium fluorescence, at 1 µM; hits give high values.
Assay [3] deals with TRPC4 (transient receptor potential cation channel C4 beta), mouse. Kind of assay: potentiation of DAMGO EC20 TRPC4 response – cell-based, second round, Fluo-4, HEK293 TRPC4beta/mu-opioid, 1 µM, confirmation (AID 2554;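 active = primary screen hit whose fluorescence ratio, in both repeats, exceeds the weak agonist control mean by 3 SD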). Conditions: DAMGO EC20, Fluo-4 calcium flux, at 1 µM; hits give high values.
For assay [4], the system named is TRPC4 beta (transient receptor potential cation channel C4), mouse. Kind of assay: potentiation of DAMGO EC20 TRPC4 response – cell-based, Fluo-4, HEK293 TRPC4beta/mu-opioid, confirmation (AID 2555;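 active = primary screen hit whose calcium fluorescence ratio, in both repeats, exceeds the weak agonist control mean by 3 SD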). Conditions: DAMGO EC20, Fluo-4 calcium flux, at 10 µM; hits give high values.
Assay [5] has as its target Short transient receptor potential channel 4 (Mus musculus) (UniProt Q9QUQ5). Put plainly: blockers of DAMGO-evoked TRPC4 calcium flux – cell-based, Fluo4, HEK293 TRPC4beta/mu-opioid, confirmation (AID 2636;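 active = calcium signal cut by more than 3 SD below the full-agonist control yet still positive, in both repeats and the earlier primary screen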). Conditions: at 10 µM; hits give high values.
For assay [6] the target is unchanged. Put plainly: blockers of DAMGO-evoked TRPC4 calcium flux – cell-based, second round, Fluo4, HEK293 TRPC4beta/mu-opioid, 1 µM, confirmation (AID 2637;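 active = calcium signal ratio cut to more than 3 SD under the fully stimulated control mean yet still positive, in both repeats and the primary screen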;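 for inhibition: percent of integrated ratio relative to wells lacking test compound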). Conditions: at 1 µM; hits give high values.
Assay [7] shares this target. Kind of assay: calcium entry via TRPC4 opening agents – cell-based, HEK293 TRPC4/mu-opioid, Fluo-4 calcium, dose response (AID 434937;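 active = primary screen activator hit with a dose response curve and TRPC4 channel activation at any tested dose; inactive = no activation, no dose response, or not a primary hit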).
Assay [8] shares this target. Kind of assay: potentiation of DAMGO-evoked TRPC4 calcium signal – cell-based, HEK293 TRPC4/mu-opioid, Fluo-4 calcium, EC20 DAMGO, dose response (AID 434941;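 active = earlier screen potentiator hit that boosts the TRPC4 ion channel at some dose, with a dose response; inactive = no potentiation, no dose response, or not a prior hit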;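 note: calcium entry triggered by an EC20 dose of DAMGO at the co-expressed mu-opioid receptor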).
Assay [9] shares this target. Put plainly: block of DAMGO-driven TRPC4 calcium entry – cell-based, HEK293 TRPC4/mu-opioid, Fluo-4 calcium, dose response (AID 434942;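 active = primary screen inhibitor hit that blocks the TRPC4 channel at some tested dose, yielding a dose curve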).
Assay [10] concerns the target Short transient receptor potential channel 6 (Mus musculus) (UniProt Q61143). Put plainly: TRPC6 blockade by TRPC4 inhibitor hits – cell-based, HEK293, membrane potential dye, duplicate, selectivity assay for TRPC4 inhibitor project, confirmation (AID 434948;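 active = active in primary screen and both duplicates, each dropping signal beyond three positive-control SD with fluorescence still positive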). Conditions: HEK293 TRPC6, membrane potential dye fluorescence, at 10 µM; inhibition: hits give high values, stimulated with maximal-effect acetylcholine unless noted; outcome: stimulated with maximal-effect acetylcholine unless noted.

Assay [11] shares this target. Kind of assay: TRPC6 opening by TRPC4 activator hits – cell-based, HEK293, membrane potential dye, duplicate, selectivity assay for TRPC4 activator project, confirmation (AID 434950;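 active = membrane potential signal rise above negative control mean plus 3 SD in both duplicates, also active in the earlier TRPC4 screen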). The following applies: HEK293 TRPC6, membrane potential fluorescence, at 10 µM; activation: hits give high values; outcome: activation.
The target is the same in assay [12]. Put plainly: positive modulators of mouse TRPC6 channel – HEK293 cells, membrane potential dye, duplicate, selectivity assay for TRPC4 potentiator project, confirmation (AID 434952;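 active = compound raising the membrane signal above positive-control mean plus 3 SD in both repeats, and a primary screen hit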). The following applies: HEK293 TRPC6, membrane potential dye fluorescence, at 10 µM; maximal acetylcholine added after compound unless noted.
Assay [13] deals with Short transient receptor potential channel 4 (Mus musculus) (UniProt Q9QUQ5). Kind of assay: calcium flux activators in TRPC4/5HT1a cells, counter-screen for TRPC4 activator project, cell-based, second counter screen, HEK293 TRPC4/5HT1a, Fluo-4 (AID 434977;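 active = calcium signal rise above buffer-control mean plus 5 SD in both duplicates, and also a hit in the primary screen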). Conditions: Fluo-4 calcium flux, at 10 µM; hits give high values.
Short transient receptor potential channel 4 (Mus musculus), sequence (Q9QUQ5 whole entry, looked up): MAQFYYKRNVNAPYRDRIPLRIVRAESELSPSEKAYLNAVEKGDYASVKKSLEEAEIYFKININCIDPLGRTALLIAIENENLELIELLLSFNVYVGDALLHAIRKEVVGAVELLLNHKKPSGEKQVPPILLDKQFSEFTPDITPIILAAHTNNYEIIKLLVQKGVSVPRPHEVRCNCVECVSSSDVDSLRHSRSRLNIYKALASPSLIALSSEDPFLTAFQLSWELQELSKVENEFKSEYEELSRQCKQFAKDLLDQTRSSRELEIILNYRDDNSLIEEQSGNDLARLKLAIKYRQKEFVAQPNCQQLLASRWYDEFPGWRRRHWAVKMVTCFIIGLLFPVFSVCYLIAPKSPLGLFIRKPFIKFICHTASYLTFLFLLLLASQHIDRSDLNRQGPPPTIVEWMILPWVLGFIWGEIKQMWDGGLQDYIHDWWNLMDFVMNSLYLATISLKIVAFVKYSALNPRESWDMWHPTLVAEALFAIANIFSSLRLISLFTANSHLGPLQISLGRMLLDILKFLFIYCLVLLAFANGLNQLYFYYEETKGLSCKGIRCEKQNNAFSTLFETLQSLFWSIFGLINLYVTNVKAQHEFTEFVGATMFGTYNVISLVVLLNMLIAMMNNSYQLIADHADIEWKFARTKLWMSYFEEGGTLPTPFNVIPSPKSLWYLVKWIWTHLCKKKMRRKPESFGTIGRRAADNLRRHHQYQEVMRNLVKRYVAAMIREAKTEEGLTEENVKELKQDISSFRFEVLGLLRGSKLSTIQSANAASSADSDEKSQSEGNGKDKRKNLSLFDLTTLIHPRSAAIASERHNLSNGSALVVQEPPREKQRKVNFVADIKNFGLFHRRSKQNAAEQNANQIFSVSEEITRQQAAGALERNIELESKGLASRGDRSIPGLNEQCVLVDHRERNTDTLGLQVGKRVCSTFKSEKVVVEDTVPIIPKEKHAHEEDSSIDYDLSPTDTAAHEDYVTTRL
Assay [14] is described as follows: serotonin-gated TRPC4 signal block – cell-based, second counter screen, HEK293 TRPC4/5HT1a, Fluo-4, counter-screen for TRPC4 inhibitor project, confirmation (AID 434978;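 active = primary screen active whose calcium signal fell more than 3 SD beyond the full-serotonin control mean in both duplicate plates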;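 for outcome: serotonin given first at submaximal then at maximal dose after compound preincubation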). The following applies: Fluo-4 calcium flux, at 10 µM; inhibition: hits give high values, serotonin added to trigger calcium flux unless noted; outcome: serotonin added to trigger calcium flux unless noted.

Assay [15] has as its system TRPC4 (mouse), co-expressed with 5HT1a in HEK293. Kind of assay: enhancement of serotonin-evoked TRPC4 response – cell-based, second counter screen, HEK293 TRPC4/5HT1a, Fluo-4, counter-screen for TRPC4 potentiator project, confirmation (AID 434979;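 active = signal rise over 3 SD above mean of control wells given weak agonist, in both repeats and first screen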). Conditions: Fluo-4 calcium flux, at 10 µM; outcome: serotonin added at its EC20 dose unless noted; potentiation: hits give high values, serotonin added at its EC20 dose unless noted.

A short description of assay [16]: nonspecific calcium rise without TRPC4 – cell-based, HEK293 mu-opioid receptor line, counter-screen for TRPC4 activator project, confirmation (AID 449723;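 active = hit in primary screen, with calcium signal over 5 SD above buffer well mean in both duplicates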;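 note: counter screen cells carry the mu-opioid receptor alone and lack TRPC4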). The following applies: HEK293 mu-opioid cells, Fluo-4 calcium fluorescence, at 10 µM; hits give high values.
The nature of assay [17]: nonspecific potentiation of DAMGO calcium response – cell-based, HEK293 mu-opioid receptor line, counter-screen for TRPC4 allosteric potentiator project, confirmation (AID 449724;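 active = calcium signal rise more than 3 SD above the low-dose agonist control mean, in both duplicate plates and the primary screen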;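 note: HEK293 cells carrying mu-opioid receptor only with no TRPC4 channel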). The following applies: HEK293 mu-opioid receptor cells, Fluo-4 calcium flux, at 10 µM; compound added before EC20 DAMGO stimulus unless noted.

For part of these data: Potency and affinity values are given separately. Active and inactive are the calls of the source.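 Rule for the calls, unless noted: active = fluorescence ratio normalized to control raised more than 50% in primary screen plus both repeat runs; inactive = the rest.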

Short transient receptor potential channel 6 (Mus musculus), sequence (Q61143 whole entry, looked up): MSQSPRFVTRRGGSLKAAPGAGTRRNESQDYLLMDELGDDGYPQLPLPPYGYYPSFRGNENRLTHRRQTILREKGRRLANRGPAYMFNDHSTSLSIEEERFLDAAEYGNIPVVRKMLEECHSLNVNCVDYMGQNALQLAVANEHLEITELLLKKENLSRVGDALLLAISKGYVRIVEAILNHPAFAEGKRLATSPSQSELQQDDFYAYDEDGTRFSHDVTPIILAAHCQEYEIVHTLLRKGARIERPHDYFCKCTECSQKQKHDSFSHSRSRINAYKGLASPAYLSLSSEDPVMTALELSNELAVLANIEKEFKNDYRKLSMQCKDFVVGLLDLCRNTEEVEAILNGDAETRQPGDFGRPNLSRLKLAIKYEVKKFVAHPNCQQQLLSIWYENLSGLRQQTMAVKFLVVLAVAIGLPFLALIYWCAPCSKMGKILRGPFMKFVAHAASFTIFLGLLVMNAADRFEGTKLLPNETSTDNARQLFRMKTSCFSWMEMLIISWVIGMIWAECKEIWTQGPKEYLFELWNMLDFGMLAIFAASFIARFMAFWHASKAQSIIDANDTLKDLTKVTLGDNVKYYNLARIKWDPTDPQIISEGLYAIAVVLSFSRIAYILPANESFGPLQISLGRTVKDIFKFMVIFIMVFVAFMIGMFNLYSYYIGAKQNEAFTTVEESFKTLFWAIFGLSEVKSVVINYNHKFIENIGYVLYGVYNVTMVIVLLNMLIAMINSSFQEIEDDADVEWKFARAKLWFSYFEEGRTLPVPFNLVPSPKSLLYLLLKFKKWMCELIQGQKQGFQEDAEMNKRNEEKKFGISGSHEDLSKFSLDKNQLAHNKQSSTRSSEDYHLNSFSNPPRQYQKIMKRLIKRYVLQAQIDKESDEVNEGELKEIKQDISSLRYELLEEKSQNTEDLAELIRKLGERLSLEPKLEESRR

Regarding `CC(Cc1ccccc1)NCC(=O)Nc1cc(N(C)C)nc2ccccc12` (stereo not drawn), the result in assay [1], in [2], in assay [3], in [4], in [6] and in assay [7] was inactive. Also, the outcome in assay [8], in [9], in assay [10], in [11], in [12] and in assay [13] was inactive. Besides, the result in assay [15], in assay [16] and in assay [17] was inactive. For the same compound, the inhibition was 82% (active) in assay [5] and 46% (active) in assay [14].
On to `Cc1ccc(-c2cc(-c3ccccc3)cc(-c3ccccc3)[n+]2-c2ccccc2)cc1`, for which the result in assay [1], in [2], in assay [3], in assay [5], in assay [6] and in [7] was inactive. In addition, the outcome in [8], in [9], in assay [10], in assay [11], in [12] and in [13] was inactive. Further, the result in assay [14], in [16] and in assay [17] was inactive. The potentiation was 18% (active) in assay [4] and 9.63% (active) in assay [15].
On to `CCOC(=O)C1(CCc2ccccc2)CCN(Cc2cccc3c2OCO3)CC1`, for which the outcome in [1], in [2], in [3], in assay [4], in assay [6] and in assay [7] was inactive. Also, the result in assay [8], in assay [10], in assay [11], in [12], in [13] and in assay [14] was inactive. Also, the result in [15], in assay [16] and in assay [17] was inactive. Besides, the inhibition in assay [5] is 102% (active).
For the compound `COc1ccc(C[C@@H]2c3cc(O)c(OC)cc3CCN2C)cc1O`, the outcome in assay [1], in assay [2], in assay [3], in [4], in assay [5] and in assay [6] was inactive. The outcome in assay [7], in [8], in assay [9], in assay [10], in assay [11] and in assay [12] was inactive. In addition, the result in [13], in assay [14], in [15], in assay [16] and in [17] was inactive.
Consider `COc1ccc(Br)cc1CN1CCN(C(=O)Cc2ccccc2)CC1`, for which the result in assay [1], in assay [2], in [3], in [4], in assay [6] and in [7] was inactive. The result in assay [8], in assay [10], in [11], in assay [12], in [13] and in [15] was inactive. The result in [16] and in [17] was inactive. Moreover, the inhibition in assay [5] is 89% (active); in assay [14] it was 20.6% (active).
For `Cc1ccc(C2CN(C)CC2C(=O)c2ccc(F)cc2)cc1` (stereo not drawn), the result in [1], in assay [2], in assay [3], in assay [4], in [7] and in assay [8] was inactive. Moreover, the outcome in assay [10], in assay [11], in assay [12], in assay [13], in assay [15] and in assay [16] was inactive. The result in assay [17] was inactive. Besides, the inhibition in assay [5] is 87% (active); in [6] it was 42% (active); in assay [14], 38% (active).
For `O=C(Cc1ccccc1)N1CCN(Cc2cccc(Br)c2)CC1`, the outcome in assay [1], in assay [2], in assay [3], in [4], in assay [6] and in assay [7] was inactive. Moreover, the outcome in [8], in assay [10], in assay [11], in assay [12], in assay [13] and in [15] was inactive. Also, the result in assay [16] and in assay [17] was inactive. Moreover, the inhibition is 81% (active) in assay [5] and 37.8% (active) in assay [14].
On to `CCC1=Nc2cc(C(=O)N3CCC4(CC3)OCCO4)ccc2Sc2ccc(C)cc21`, for which the result in assay [1], in assay [2], in [3], in assay [4], in assay [6] and in assay [7] was inactive. In addition, the result in assay [8], in [11], in assay [13] and in assay [16] was inactive. Also, in [5], the inhibition is 74% (active). Also, the outcome in [10], in assay [12], in [14], in assay [15] and in [17] was “inactive [setting not given]” throughout.
Regarding `N=c1n(CCO)c2ccccc2n1Cc1ccccc1`, the result in assay [1], in assay [2], in assay [3], in assay [4], in [7] and in assay [8] was inactive. In addition, the outcome in assay [10], in [11], in [12], in assay [13], in assay [15] and in assay [16] was inactive. In addition, the result in assay [17] was inactive. Also, the inhibition in [5] is 86% (active); in assay [6], 48% (active); in assay [14] it was 42.9% (active).
As for `CCN(CC)CC(=O)Nc1ccc(Cl)cc1C(=O)c1ccccc1`, the result in assay [1], in [2], in assay [3], in assay [4], in [6] and in assay [7] was inactive. In addition, the result in assay [8], in assay [10], in assay [11], in assay [12], in assay [13] and in [15] was inactive. Moreover, the outcome in [16] and in [17] was inactive. The inhibition in assay [5] was 89% (active); in assay [14] it was 33.6% (active).
`CC(=O)OC1(c2ccccc2)CCN(C2CCCCC2)CC1C` (stereo not drawn): the result in assay [1], in assay [2], in [3], in assay [4], in [6] and in [7] was inactive. Also, the result in assay [8], in assay [11], in assay [13] and in assay [16] was inactive. Besides, the inhibition in [5] was 91% (active). Besides, the outcome in assay [10], in [12], in assay [14], in assay [15] and in assay [17] was “inactive [setting not given]” throughout.
With `O=C(c1ccc(Cl)cc1)C1CCCN(C2CCSCC2)C1` (stereo not drawn), the result in assay [1], in assay [2], in [3], in assay [4], in assay [7] and in [8] was inactive. For the same compound, the compound was called inactive in [10], in assay [11], in assay [12], in assay [13], in assay [15] and in assay [16]. Besides, the outcome in [17] was inactive. Also, the inhibition in assay [5] was 86% (active); in [6], 64% (active); in assay [14], 31.4% (active).
Take `CCCCc1ncc(CN2CCCC(C(=O)c3ccc(SC)cc3)C2)[nH]1` (stereo not drawn): the result in assay [1], in [2], in assay [3], in assay [4], in assay [7] and in assay [8] was inactive. Besides, the outcome in assay [10], in assay [11], in [12], in assay [13], in [15] and in [16] was inactive. In addition, the result in assay [17] was inactive. In addition, the inhibition in [5] is 90% (active); in assay [6] it was 45% (active); in assay [14], 41.9% (active).
On to `Clc1ccc(N2CCNCC2)nn1`, for which the outcome in assay [1], in [2], in assay [4], in [5], in assay [6] and in [7] was inactive. Further, the result in assay [8], in assay [9], in [10], in [11], in [12] and in assay [13] was inactive. In addition, the result in assay [14], in assay [16] and in [17] was inactive. Further, the results for the potentiation in assay [3] and in [15] were 14% (active) and 16.3% (active), respectively.

The values above are taken from PubChem BioAssay.
